Holding throughout (assay): NCI-60 one-dose screen, 48 h (100 = growth as untreated, 0 = no growth, -100 = all killed)
Settings in all cases: 10 µM

Experiment [1] concerns NCI-H23 lung.
Experiment [2] has as its system NCI-H226 lung.
For experiment [3], the system named is NCI-H322M lung.
The subject of experiment [4] is HOP-62 NSCLC.
In experiment [5] the test system is NCI-H460 lung.
Experiment [6] has as its system NCI-H522 lung.
Experiment [7] deals with A549/ATCC NSCLC.
Experiment [8] relates to 786-0 renal.
For experiment [9], the system named is COLO 205 colon.
Experiment [10] concerns DU-145 prostate.

This is an account of results in PubChem BioAssay (NCI).

Compounds without any hit were thinned out: in the full panel of roughly 83,000, 20% have a hit.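 Note: values are percent growth. 100 is the growth of untreated cells, values between 100 and 0 indicate rising inhibition; between -100 and 0 indicates cell death.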 Unmarked numbers belong to inactive results. Activity calls are given as the source filed them. The calls were made as follows: active = growth percent below 10; inactive = the rest.

`COc1ccc2c(c1)C(=O)c1c-2c(OCCN2CCCCC2)nc2ccc(OC)cc12`: the growth in [1] was 12.6%; in [2] it was 23.9%; in experiment [3] it was 5.72% (active); in [4] it was 24.4%; in experiment [5], -50.7% (active); in [6], 25.1%. Besides, the growth in experiment [7] was 11.6%; in experiment [8] it was 18%; in experiment [9] it was 28%; in [10], 11.3%.
On to `FC(F)(F)c1ccc(-c2cnc(Cl)nc2N2CCC3(CC2)OCCO3)cc1`, for which the growth in experiment [1] was 94.9%; in experiment [2], 94.4%; in experiment [3], 91.7%; in experiment [4], 97.2%; in [5] it was 100%; in [6] it was 63.2%. For the same compound, the growth in experiment [7] is 90.2%; in [8], 95.5%; in experiment [9], 93.2%; in [10], 95.5%.
Turning to `COc1ccc(-c2nc3sccn3c2-c2nc3c([nH]2)C(=O)c2ccccc2C3=O)cc1`, the growth was 95.7% in experiment [1]; 95.1% in experiment [2]; 108% in [3]; 107% in [4]; 91.3% in experiment [5]; 96.8% in [6]. Moreover, the growth in [7] is 67.5%; in experiment [8] it was 89.4%; in experiment [9] it was 102%; in experiment [10], 104%.
In the case of `COc1ccc([N+](=O)[O-])c(C(=O)O)c1`, the growth in experiment [1] is 105%; in [2], 95%; in experiment [3], 93.4%; in experiment [4], 100%; in [5] it was 106%; in experiment [6] it was 73.4%. In addition, the growth in experiment [7] is 103%; in experiment [8] it was 101%; in experiment [9] it was 102%; in [10] it was 112%.
As to `O=C(Nc1ccc(Cl)cc1)N1NC(c2ccc(Cl)cc2)C=C1c1ccccc1` (stereo not given), the growth in experiment [1] was 104%; in [2], 109%; in experiment [3] it was 90.8%; in experiment [4] it was 93.4%; in experiment [5] it was 105%; in experiment [6], 98.4%. Besides, the growth in experiment [7] is 89.9%; in experiment [8] it was 92.1%; in experiment [9] it was 99.3%; in experiment [10], 102%.
As to `O=C(Nc1ccc(Cl)c(Cl)c1)Nc1c(Oc2ccc(Cl)c(Cl)c2)ccc(Cl)c1S(=O)(=O)O`, the growth was 39.5% in [1]; 66% in [2]; 50.8% in [3]; 49.4% in [4]; 9.02% (active) in [5]; -1.66% (active) in experiment [6]. In addition, the growth in experiment [7] was 37%; in [8] it was 35%; in experiment [9] it was -13.9% (active); in experiment [10] it was 21.1%.
Regarding `Cc1ccc(S(=O)(=O)Oc2ccc3c4c(c(=O)oc3c2)CCCCC4)cc1`, the growth was 62.9% in experiment [1]; 55.9% in [2]; 95.1% in [3]; 81% in experiment [4]; 37.2% in [5]; 57.9% in experiment [6]. Also, the growth in experiment [7] is 40.9%; in [8], 66.6%; in experiment [9], 28.5%; in [10], 87.8%.
As for `ClCC#CCSc1ncnc2c1ncn2CC#CCCl`, the growth in experiment [1] was -6.61% (active); in experiment [2] it was -13.6% (active); in experiment [3], 15.3%; in experiment [4], -58.4% (active); in experiment [5], 1.04% (active); in experiment [6], -56% (active). Also, the growth is 46.5% in experiment [7], 13.3% in experiment [8], 54.4% in experiment [9] and -20.9% (active) in [10].
For the compound `COc1cc(Nc2ccnc(NCCNc3ccnc4cc(Cl)ccc34)n2)cc(OC)c1`, the growth in [1] is 38.2%; in experiment [2], 55.5%; in experiment [3], 46.5%; in [4], 79.2%; in [5], 27.8%; in experiment [6], 17.7%. For the same compound, the growth in experiment [7] was 42.9%; in experiment [8], 35.4%; in experiment [9], 2.21% (active); in experiment [10], 63.9%.
With `COc1ccc(Nc2cc(C)nc(NCCCNc3ccnc4cc(Cl)ccc34)n2)cc1`, the growth is 63.2% in experiment [1]; 110% in experiment [2]; -3.79% (active) in [3]; 18.7% in experiment [4]; -4.78% (active) in [5]; -74% (active) in experiment [6]. Further, the growth in experiment [7] is -44.7% (active); in [8], -97.7% (active); in experiment [9] it was -96.3% (active); in [10] it was 28%.
Consider `COc1ccc(S(=O)(=O)Nc2c(/C=C\c3cc(OC)c(OC)c(OC)c3)ccc(OC)c2O)cc1`, for which the growth is 33.1% in experiment [1]; 12.9% in experiment [2]; 40.5% in [3]; 49.1% in [4]; 6.2% (active) in experiment [5]; -47.6% (active) in [6]. The growth in experiment [7] was 15.6%; in [8], 9.56% (active); in [9] it was 3.21% (active); in [10], -16.7% (active).
For `C#Cc1ccc(-n2c(/C=C/c3ccc(C(F)(F)F)cc3)nc3ncccc3c2=O)cc1`, the growth is 78.4% in experiment [1]; -42.7% (active) in [2]; 33.7% in experiment [3]; 37.6% in [4]; 72.1% in experiment [5]; 4.27% (active) in [6]. Further, the growth in experiment [7] is 23.6%; in experiment [8] it was 53%; in experiment [9], 18.6%; in experiment [10] it was 46.2%.
For the compound `Cc1cc(C)c2c(n1)sc1c(Nc3ccc(Cl)cc3)ncnc12`, the growth in experiment [1] is 4.49% (active); in experiment [2] it was 1.79% (active); in [3], 32%; in experiment [4], 5.01% (active); in [5] it was 5.8% (active); in [6], 16.1%. For the same compound, the growth in experiment [7] was 18.2%; in experiment [8], -3.32% (active); in experiment [9], 10.6%; in [10], 6.73% (active).
